Columns and labels:
Test in all cases: DAPPL (digital affinity profiling via proximity ligation, sequencing); 10 mM Tris-HCl pH 7.5, 50 mM NaCl, 1 mM DTT, 4% glycerol, room temperature, 30 min; GST-TFs on glutathione beads, 16-mer random dsDNA library, 0.1% formaldehyde crosslink after washing; high values mean tight binding
Details in all cases: protein: recombinant; tags: N-terminal GST; dsDNA, one strand shown
FLI1 = biological target: T1, FLI1 (Homo sapiens, UniProt Q01543 1-452)
T1 sequence: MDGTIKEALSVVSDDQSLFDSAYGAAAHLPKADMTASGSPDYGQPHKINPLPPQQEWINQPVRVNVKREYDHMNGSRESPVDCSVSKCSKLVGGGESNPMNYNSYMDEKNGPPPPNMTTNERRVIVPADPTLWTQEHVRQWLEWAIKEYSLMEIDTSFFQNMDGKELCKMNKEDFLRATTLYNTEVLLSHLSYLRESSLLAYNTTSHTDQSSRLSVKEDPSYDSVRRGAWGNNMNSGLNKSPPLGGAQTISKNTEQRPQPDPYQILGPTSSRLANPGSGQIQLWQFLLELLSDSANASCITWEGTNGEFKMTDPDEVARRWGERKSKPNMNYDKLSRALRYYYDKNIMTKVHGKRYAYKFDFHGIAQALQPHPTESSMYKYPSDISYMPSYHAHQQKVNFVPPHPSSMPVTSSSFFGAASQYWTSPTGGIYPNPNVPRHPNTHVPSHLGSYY
How it was run: (§1)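 Binding signal is defined as a hexamer's read frequency for one factor over its frequency for the tag-only sample. To obtain reads, GST-fused human transcription factors were expressed in yeast, captured on glutathione beads, barcoded with DNA and pooled with that sample. Pools met 200 nmole of a 16-mer random double-stranded DNA library in Tris/NaCl/DTT/glycerol buffer for 30 min at room temperature before washing, 0.1% formaldehyde crosslinking, proximity ligation (BsaI/T4 ligase, 1 h, 37 °C), PCR and Illumina NextSeq500 sequencing.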

ELK1 = biological target: T2, ELK1 (Homo sapiens, UniProt P19419 1-428)
T2 sequence: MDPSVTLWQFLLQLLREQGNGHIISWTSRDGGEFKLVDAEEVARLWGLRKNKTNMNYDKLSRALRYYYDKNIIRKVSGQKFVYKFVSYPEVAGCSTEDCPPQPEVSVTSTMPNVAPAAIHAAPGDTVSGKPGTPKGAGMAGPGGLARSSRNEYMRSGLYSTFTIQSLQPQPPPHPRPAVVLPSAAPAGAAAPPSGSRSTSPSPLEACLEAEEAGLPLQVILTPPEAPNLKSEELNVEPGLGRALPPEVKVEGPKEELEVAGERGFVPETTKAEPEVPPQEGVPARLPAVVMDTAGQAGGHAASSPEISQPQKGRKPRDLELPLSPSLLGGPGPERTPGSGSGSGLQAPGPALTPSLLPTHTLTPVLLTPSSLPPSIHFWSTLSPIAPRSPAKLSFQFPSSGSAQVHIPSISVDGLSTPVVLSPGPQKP
How it was run: as §1

GABPA = biological target: T3, GABPA (Homo sapiens, UniProt Q06546 1-454)
T3 sequence: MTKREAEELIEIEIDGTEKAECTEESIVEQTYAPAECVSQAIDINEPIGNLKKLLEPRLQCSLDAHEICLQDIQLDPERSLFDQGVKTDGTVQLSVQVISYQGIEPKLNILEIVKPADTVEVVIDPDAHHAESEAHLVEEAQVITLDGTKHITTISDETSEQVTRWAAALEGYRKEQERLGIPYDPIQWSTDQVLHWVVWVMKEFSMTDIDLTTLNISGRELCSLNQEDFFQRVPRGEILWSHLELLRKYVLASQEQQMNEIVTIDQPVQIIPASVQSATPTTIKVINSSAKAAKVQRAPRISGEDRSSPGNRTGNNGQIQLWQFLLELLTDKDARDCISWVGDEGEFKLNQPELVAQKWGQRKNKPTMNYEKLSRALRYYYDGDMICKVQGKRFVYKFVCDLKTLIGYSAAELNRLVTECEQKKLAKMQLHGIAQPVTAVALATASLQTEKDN
How it was run: as §1

ERG = biological target: T4, ERG (Homo sapiens, UniProt P11308 1-479)
T4 sequence: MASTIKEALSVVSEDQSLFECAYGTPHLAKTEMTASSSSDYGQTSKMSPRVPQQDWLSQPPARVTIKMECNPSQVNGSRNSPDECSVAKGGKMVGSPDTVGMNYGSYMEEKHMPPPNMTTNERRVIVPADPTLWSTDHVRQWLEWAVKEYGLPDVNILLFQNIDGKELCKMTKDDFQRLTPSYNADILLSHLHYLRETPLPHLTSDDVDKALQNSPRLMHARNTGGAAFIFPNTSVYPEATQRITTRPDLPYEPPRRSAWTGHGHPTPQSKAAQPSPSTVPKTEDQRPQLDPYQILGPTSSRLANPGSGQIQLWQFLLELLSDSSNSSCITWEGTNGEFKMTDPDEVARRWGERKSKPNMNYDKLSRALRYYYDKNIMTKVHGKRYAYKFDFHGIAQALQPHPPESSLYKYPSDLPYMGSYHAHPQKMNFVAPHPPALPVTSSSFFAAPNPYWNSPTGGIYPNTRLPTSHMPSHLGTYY
How it was run: as §1

ELF1 = ELF1 (Homo sapiens, UniProt P32519 1-619)
How it was run: as §1

EHF = biological target: T5, EHF (Homo sapiens, UniProt Q9NZC4 1-300)
T5 sequence: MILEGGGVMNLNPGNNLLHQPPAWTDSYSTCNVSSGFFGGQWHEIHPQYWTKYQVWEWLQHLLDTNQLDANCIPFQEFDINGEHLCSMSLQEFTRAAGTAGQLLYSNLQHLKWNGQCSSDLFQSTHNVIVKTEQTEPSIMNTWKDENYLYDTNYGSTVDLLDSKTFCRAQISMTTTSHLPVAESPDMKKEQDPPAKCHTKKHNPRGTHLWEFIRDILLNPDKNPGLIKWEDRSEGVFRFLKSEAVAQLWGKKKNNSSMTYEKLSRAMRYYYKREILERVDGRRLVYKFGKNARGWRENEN
How it was run: as §1

SPI1 = SPI1 (Homo sapiens, UniProt P17947 1-270)
How it was run: as §1

SPIB = SPIB (Homo sapiens, UniProt Q01892 1-262)
How it was run: as §1

ELK3 = biological target: T6, ELK3 (Homo sapiens, UniProt P41970 1-407)
T6 sequence: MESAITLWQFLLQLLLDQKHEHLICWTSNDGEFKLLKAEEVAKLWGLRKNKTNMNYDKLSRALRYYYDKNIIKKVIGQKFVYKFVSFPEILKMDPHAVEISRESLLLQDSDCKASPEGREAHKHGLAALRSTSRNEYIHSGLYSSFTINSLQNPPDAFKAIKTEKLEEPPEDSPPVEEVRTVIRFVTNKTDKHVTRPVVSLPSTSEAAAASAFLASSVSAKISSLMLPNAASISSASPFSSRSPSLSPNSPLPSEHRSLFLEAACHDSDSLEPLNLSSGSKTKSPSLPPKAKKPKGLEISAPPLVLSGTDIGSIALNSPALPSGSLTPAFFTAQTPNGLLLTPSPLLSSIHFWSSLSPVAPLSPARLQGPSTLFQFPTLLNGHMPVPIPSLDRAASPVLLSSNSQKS
How it was run: as §1

Chain of SPIB (Q01892 whole entry): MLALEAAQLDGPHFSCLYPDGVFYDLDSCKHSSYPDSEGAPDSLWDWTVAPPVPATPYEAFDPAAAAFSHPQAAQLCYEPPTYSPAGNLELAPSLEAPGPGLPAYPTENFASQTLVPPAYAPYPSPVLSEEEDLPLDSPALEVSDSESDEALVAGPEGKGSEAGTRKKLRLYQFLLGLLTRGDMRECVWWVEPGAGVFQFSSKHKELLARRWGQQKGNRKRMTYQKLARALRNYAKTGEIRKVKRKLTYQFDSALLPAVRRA
Chain of ELF1 (P32519 whole entry): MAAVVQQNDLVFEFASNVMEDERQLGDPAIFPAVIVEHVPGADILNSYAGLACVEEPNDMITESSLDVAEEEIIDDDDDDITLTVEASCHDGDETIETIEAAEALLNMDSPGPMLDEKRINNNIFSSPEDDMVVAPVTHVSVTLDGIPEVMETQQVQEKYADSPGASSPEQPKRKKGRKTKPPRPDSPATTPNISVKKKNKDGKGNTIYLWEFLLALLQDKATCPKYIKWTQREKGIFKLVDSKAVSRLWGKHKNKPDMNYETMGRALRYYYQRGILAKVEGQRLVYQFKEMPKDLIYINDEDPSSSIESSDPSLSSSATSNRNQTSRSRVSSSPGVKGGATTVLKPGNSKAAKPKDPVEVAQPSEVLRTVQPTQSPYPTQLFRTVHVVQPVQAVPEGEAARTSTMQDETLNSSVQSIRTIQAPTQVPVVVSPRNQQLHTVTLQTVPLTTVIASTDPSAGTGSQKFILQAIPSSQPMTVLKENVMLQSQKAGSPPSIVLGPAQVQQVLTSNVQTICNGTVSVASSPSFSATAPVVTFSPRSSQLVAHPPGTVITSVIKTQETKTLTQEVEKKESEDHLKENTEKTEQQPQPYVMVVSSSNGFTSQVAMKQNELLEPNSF

## TAGCAC
FLI1
  binding signal: 1.16 fold enrichment (6-mer frequency, TF over GST control)
ELK1
  binding signal: 1.12 fold enrichment (6-mer frequency, TF over GST control)
GABPA
  binding signal: 1.24 fold enrichment (6-mer frequency, TF over GST control)
ERG
  binding signal: 1.15 fold enrichment (6-mer frequency, TF over GST control)
ELF1
  binding signal: 1.15 fold enrichment (6-mer frequency, TF over GST control)
EHF
  binding signal: 1.16 fold enrichment (6-mer frequency, TF over GST control)
SPI1
  binding signal: 1.06 fold enrichment (6-mer frequency, TF over GST control)
SPIB
  binding signal: 1.15 fold enrichment (6-mer frequency, TF over GST control)
ELK3
  binding signal: 1.19 fold enrichment (6-mer frequency, TF over GST control)
